Results from PubChem BioAssay (Tox21).
Results filed as inconclusive are left out. A number with no mark means an inactive call. The source made the active and inactive calls. Calls come from the whole dose curve; as a rule, active = well fitted activation curve with a large enough effect in the signal ratio in the repeat runs (not every such curve was filed as active); inconclusive = weak or mixed curves; inactive = flat fitted curve, though single readings scatter; the % refers to the signal ratio.

Assay: qHTS assay to identify small molecule agonists of H2AX (AID 1224845)
Settings: CHO-K1 phospho-H2AX Ser139 HTRF, 3 h; series mostly up to 154 µM; activation (H2AX phosphorylation): at the top concentration
Source text: National Center for Advancing Translational Sciences [NCATS]
NIH Chemical Genomics Center [NCGC]
U.S. Environmental Protection Agency [EPA]
National Institutes of Environmental Health Sciences [NIEHS]
National Toxicology Program [NTP]
U.S. Food and Drug Administration [FDA]
HTRF phospho-H2AX (Ser139) assay (Cisbio Bioassays, US) enables the quantitative detection of the histone variant H2AX when phosphorylated on serine 139. When double-stranded DNA breaks, either by ionizing radiation or endogenous physiological processes, H2AX becomes phosphorylated at Ser139. This phospho-Ser139 serves as a sensitive biomarker for the detection of such breaks, localizing the site of DNA repair. So, HTRF phospho-H2AX Ser139 is a pertinent assay to study genome stability, the cell cycle, DNA repair, and it serves as a biomarker for cancer, and to understand aging. Wild type CHO-K1 cells were used to identify the inducers of Phospho-H2AX Ser 139 from the Tox21 10K compound collections.
Tox21 Assay Protocol Summary:
The CHO-K1 cells suspended in culture medium containing 10% FBS were dispensed at 1000 cells/ 3 ul/well in 1536-well white wall/solid bottom plates (Greiner Bio-One North America, NC) using a Multidrop Combi (Thermo Fisher Scientific Inc., Waltham, MA). After the assay plates were incubated at 37C overnight, 23 nl of compounds at 15 concentrations (from 5-48 columns) or positive control (from 1 to 4 columns) were transferred to the assay plates using a Pintool station (Wako, San Diego, CA) into each well resulting in a final DMSO concentration of 0.76%. After 3hr incubation at 37C, 1 uL/well Supplemented Lysis buffer (diluted 100 fold blocking reagent in lysis buffer) (HTRF Phospho-H2A.X (S139) Assay kit from Cisbio US Inc., Bedford, MA) was added using a Flying Reagent Dispenser (FRD) (Aurora Discovery, CA). After 10sec spin at 1000 rpm in a plate centrifuge, the assay plates were incubated at room temperature for 30 min. Then followed by the addition of 1 uL/well detection buffer (containing a mixture of two antibodies, one labeled with cryptate, Anti pH2AX (S139)-K and another labeled with d2, Anti H2AX-d2) using FRD. After incubation at room temperature for 24 hr, the time resolved fluorescence at excitation 320 nm and emissions at 665 nm and 620 nm was measured using an Envision plate reader (PerkinElmer, Waltham, MA).
% is set by controls: 0 for no effect and ±100 for the full control effect; potency is the fitted concentration of half-maximal effect.

For `C=CC(=O)OCCOCCOC(=O)C=C`, the Potency was 56.9 µM (active).

First: Cc1c(N)cccc1[N+](=O)[O-]
Second: O=[N+]([O-])c1ccc2[nH]ncc2c1
The “activation (H2AX phosphorylation)” value of the first is higher: 0.0201% for the first, -1.18% for the second.

First: OCCNCc1ccccc1
Second: CN(C)c1ccc(CCO)cc1
The “activation (H2AX phosphorylation)” value of the first is lower: 0.788% for the first, 3.55% for the second.

Compared with `CCCCCCCCCCCCCCCCCCOS(=O)(=O)O`, `CCCCCCCCCOS(=O)(=O)O` is higher in “activation (H2AX phosphorylation)” value: 0.914% for the first, 1.76% for the second.

First: O=C(O)c1ccc(S(=O)(=O)O)cc1C(=O)O
Second: O=C(Cl)c1cc(C(=O)Cl)cc(C(=O)Cl)c1
The “activation (H2AX phosphorylation)” value of the first is higher: 0.698% for the first, -3.82% for the second.

Going from `CCCCC(CC)CN1C(=O)C2C3C=CC(C3)C2C1=O` (stereo not given) to `CCCCCCCCCCCC(=O)OC[C@@H](O)[C@H]1OC[C@H](OCCO)[C@H]1OCCO`, the “activation (H2AX phosphorylation)” value falls from -0.435% to -1.12%.

Compared with `CC1OC(=O)C(C)OC1=O` (stereo not given), `CC1=CCCC(C)(C)C12CCC(C)O2` (stereo not given) is lower in “activation (H2AX phosphorylation)” value: 1.14% for the first, 0.643% for the second.

First: CCCCCC[C@@H](O)C/C=C\CCCCCCCC(=O)OC
Second: C=C(C)C(=O)OCCO
The “activation (H2AX phosphorylation)” value of the first is lower: -1.44% for the first, -0.497% for the second.

Compared with `COC(C)OC`, `C[C@H](CCC(=O)O)[C@H]1CC[C@H]2[C@@H]3CC[C@@H]4C[C@H](O)CC[C@]4(C)[C@H]3C[C@H](O)[C@]12C` is higher in “activation (H2AX phosphorylation)” value: 0.389% for the first, 0.762% for the second.

Going from `CN(C)c1ccc(C(c2ccccc2)c2ccc(N(C)C)cc2)cc1` to `Brc1c2ccccc2cc2ccccc12`, the “activation (H2AX phosphorylation)” value rises from -6.18% to -2.07%.

In the case of `O=CC1CC=CCC1` (stereo not given), the “activation (H2AX phosphorylation)” value was -2.85%.

First: COc1cc(C(=O)OCCCN2CCCN(CCCOC(=O)c3cc(OC)c(OC)c(OC)c3)CC2)cc(OC)c1OC
Second: COCCCN1CCC(NC(=O)c2cc(Cl)c(N)c3c2OCC3)CC1
The “activation (H2AX phosphorylation)” value of the first is higher: 0.184% [at 70.9 µM] for the first, 0.0244% [at 70.9 µM] for the second.

Going from `CCN(CC)CCOC(=O)C(Cc1cccc2ccccc12)CC1CCCO1` (stereo not given) to `CN(Cc1ccc(C(C)(C)C)cc1)Cc1cccc2ccccc12`, the “activation (H2AX phosphorylation)” value falls from -0.622% [at 70.9 µM] to -4.07% [at 70.9 µM].

First: O=S(c1cc(Cl)cc(Cl)c1O)c1cc(Cl)cc(Cl)c1O
Second: C#CCN(C)CCCOc1ccc(Cl)cc1Cl
The “activation (H2AX phosphorylation)” value of the first is higher: 8.08% [at 70.9 µM] for the first, 0.72% [at 70.9 µM] for the second.

Compared with `c1ccc(C(O[C@H]2CCCN(CCc3ccc4c(c3)OCO4)C2)c2ccccc2)cc1`, `CN1CCN(C(c2ccccc2)c2ccccc2)CC1` is higher in “activation (H2AX phosphorylation)” value: -5.93% [at 70.9 µM] for the first, -2.87% [at 70.9 µM] for the second.

First: CCCCCCOC(=O)NC(=N)c1ccc(NCc2nc3cc(C(=O)N(CCC(=O)OCC)c4ccccn4)ccc3n2C)cc1
Second: CN(C)CCN(Cc1ccc(Cl)cc1)c1ccccn1
The “activation (H2AX phosphorylation)” value of the first is higher: 0.129% [at 70.9 µM] for the first, -7.18% [at 70.9 µM] for the second.

Going from `C[N+](C)(C)CCOC(=O)CCC(=O)OCC[N+](C)(C)C` to `Cc1cccc(C)c1NC(=O)CN(CC(=O)O)CC(=O)O`, the “activation (H2AX phosphorylation)” value falls from -2.25% [at 70.9 µM] to -2.94% [at 70.9 µM].

Going from `COc1ccc2cccc(CCNC(C)=O)c2c1` to `Nc1c(CC(=O)O)cccc1C(=O)c1ccc(Br)cc1`, the “activation (H2AX phosphorylation)” value falls from -0.46% [at 70.9 µM] to -3.6% [at 70.9 µM].

First: O=C(Nc1ccc(S(=O)(=O)N2CCOCC2)cc1)c1cc(Cl)ccc1NS(=O)(=O)c1ccc(Cl)s1
Second: COc1ccc(C(=O)N2CCN(CC(=O)N3CCOCC3)CC2)cc1
The “activation (H2AX phosphorylation)” value of the first is lower: -4.25% [at 70.9 µM] for the first, -1.15% [at 70.9 µM] for the second.

Going from `O[C@@H](COc1cccc2ncccc12)CN1CCN(C2c3ccccc3[C@@H]3[C@H](c4ccccc42)C3(F)F)CC1` (stereo not given in full) to `O=C(O)C(S)C(S)C(=O)O` (stereo not given), the “activation (H2AX phosphorylation)” value falls from 2.12% [at 70.9 µM] to -0.225% [at 70.9 µM].

For `NCC(=O)O`, the activation (H2AX phosphorylation) was 0.478% [at 31.6 µM].

In the case of `CN(C)c1ccc(/C=C/c2ccc([N+](=O)[O-])cc2)cc1`, the activation (H2AX phosphorylation) was -1.3% [at 14 µM].
